An excerpt weighted towards active compounds, which were near 6.5% of everything screened.
Vaccinia mCherry: qHTS for Stage-Specific Inhibitors of Vaccinia Orthopoxvirus: mCherry Reporter Primary qHTS. Vaccinia virus mCherry reporter infection, fluorescence. Potency, µM (doses to about 36.5 µM), usual class: inhibitors. 310,000 compounds, 0.63% hits; calls by dose curve; tested in A549 cells; also: nearly all actives have a fitted effect of over 35% in size
VACV Venus inh: qHTS for Stage-Specific Inhibitors of Vaccinia Orthopoxvirus: Venus Reporter Primary qHTS; Vaccinia virus Venus reporter expression, fluorescence; Potency, µM (doses to about 36.5 µM), actives largely listed as inhibitors; 330,000 compounds, 0.46% hits; calls by dose curve; tested in A549 cells; also: nearly all actives have a fitted effect of over 30% in size
FMDV inh: High Throughput Screening for Foot and Mouth Disease Virus Antivirals; 410,000 compounds, 1.2% hits; FMDV antiviral cell-based qHTS; Potency, µM (top dose mostly 57.9 µM), actives largely listed as inhibitors; calls by dose curve; tested in HEK293T cells; also: read-out not given here; nearly all actives have a fitted effect of over 45% in size
LASV entry inh: qHTS for Inhibitors of binding or entry into cells for Lassa Virus; Lassa virus pseudotype entry inhibition, cell reporter; Potency, µM (series often up to 37.9 µM), hits mostly inhibitors; 300,000 compounds, 1.2% hits; AID 540256, 2011; calls by dose curve; tested in HEK293 cells; also: nearly all actives have a fitted effect of over 50% in size
HCMV antiviral: qHTS Assay for inhibitors of the human cytomegalovirus (HCMV). HFF cells, HCMV-luciferase reporter, 72 h; active compounds read low. activity change, negative = inhibition, % at 57.5 µM. AID 1259415, 2018. 410,000 compounds, 4.5% hits; in the data active = activity change below about -60%; inconclusive = no clear call, values can overlap the other calls; inactive = above about -39%
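Two-dose cell screen: HFF monolayers treated with compounds and infected with luciferase-expressing HCMV at 1 PFU/cell, 72 h at 37C, then lysed for luciferase measurement.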
MARV entry inh: qHTS for inhibitors of binding or entry into cells for Marburg Virus. Marburg virus pseudotyped entry inhibition, cell reporter. AID 540276, 2011. Potency, µM (top dose mostly 37.8 µM), actives largely listed as inhibitors. 300,000 compounds, 1.8% hits; calls by dose curve; tested in HEK293 cells
Each line names hits and unclear results; the compound was inactive in the other large screens.

Cc1ccc(NC(=O)c2cc(C(C)(C)C)nn2Cc2ccccc2)cc1	LASV entry inh 2.82µM, HCMV antiviral inconclusive, MARV entry inh inconclusive
[N-]=[N+]=NC(c1ccccc1)C(NC(=O)c1cc(C(F)(F)F)cc(C(F)(F)F)c1)c1ccccc1 (stereo not given)	FMDV inh 25µM, HCMV antiviral inconclusive (no result: LASV entry inh, MARV entry inh)
O=C(O)COc1ccc(/C=N/NC(=O)Cc2ccc(Cl)cc2)cc1	HCMV antiviral -101, MARV entry inh inconclusive
CS(=O)(=O)N1CCc2cc(-c3csc(NC(=O)C(c4ccccc4)c4ccccc4)n3)ccc21	none (no result: FMDV inh)
FC(F)(F)c1ccc(CN2C[C@@H]3C(c4ccc(C(F)(F)F)cc4)C4(c5cccnc5)CC3(C4)[C@H]2c2ccccc2)cc1 (stereo not given in full)	FMDV inh inconclusive, HCMV antiviral -73 (no result: LASV entry inh, MARV entry inh)
CC(C)c1c(C(=O)NCc2cccnc2)cnn1-c1nccc(-c2ccccc2F)n1	none (no result: LASV entry inh, HCMV antiviral, MARV entry inh)
Cc1cccc(-c2nc(CN3CCCC(C(=O)NC4CCCC4)C3)c(C)o2)c1 (stereo not given)	MARV entry inh 14.6µM (no result: Vaccinia mCherry, VACV Venus inh)
C[C@H](NC(=O)CSc1nc2c(cc1C#N)CN(C)CC2)c1ccccc1	none (no result: Vaccinia mCherry, VACV Venus inh, FMDV inh, LASV entry inh, HCMV antiviral)
O=C(c1ccc2c(c1)CCN2S(=O)(=O)c1ccc(Cl)cc1)N1CCN(c2ccccc2)CC1	none
COc1ccc(Br)cc1CNC(=O)c1cnc2sc(N3CCCC3)nn2c1=O	none (no result: MARV entry inh)
CN(C(=O)CSc1nnc(-c2ccc(F)cc2)c2ccccc12)C1CCS(=O)(=O)C1 (stereo not given)	VACV Venus inh inconclusive, FMDV inh inconclusive, HCMV antiviral inconclusive, MARV entry inh 5µM
CCOC(=O)C1(Cc2cccc(OC)c2)CCN(CC=C(C)C)CC1	none (no result: Vaccinia mCherry, VACV Venus inh, LASV entry inh, MARV entry inh)
COc1cc(/C=C(/NC(=O)c2ccccc2)C(=O)Nc2ccccc2)c([N+](=O)[O-])cc1OC	none
Cc1ccc(-n2c(C)nc3c(cnn3-c3ccc(C)c(C)c3)c2=O)cc1C	VACV Venus inh inconclusive, HCMV antiviral -67 (no result: LASV entry inh, MARV entry inh)
Cc1cnc(-n2ncc(C(=O)N[C@H]3CCCCNC3=O)c2C2CC2)nc1-c1cccs1	none (no result: LASV entry inh, HCMV antiviral, MARV entry inh)
COc1cccc(C(=O)Oc2c(Br)cc(Br)cc2/C=N/NC(=O)c2cc(C)[nH]n2)c1	Vaccinia mCherry inconclusive, VACV Venus inh inconclusive, HCMV antiviral -97 (no result: LASV entry inh, MARV entry inh)
CCOc1ccc(-n2c(=O)c3c(C)c(C(=O)N(C)C)sc3n(Cc3cc(C)ccc3C)c2=O)cc1	none (no result: MARV entry inh)
CCCCCCn1c(=O)n2n(c1=O)[C@@H]1CN(S(=O)(=O)c3ccc(C)cc3)C[C@]1(O)[C@@H](OC(=O)NC1CC1)C2	Vaccinia mCherry inconclusive (no result: LASV entry inh, MARV entry inh)
COC(=O)c1cc(CSc2nc3ccccc3c(=O)n2C)oc1C	FMDV inh inconclusive, LASV entry inh inconclusive, HCMV antiviral -74, MARV entry inh inconclusive
COc1ccc(Br)cc1CNC(=O)CN1C(=O)c2cccnc2Oc2ccc(C)cc21	VACV Venus inh inconclusive, LASV entry inh inconclusive, HCMV antiviral active (no result: MARV entry inh)
CC(=O)Nc1ccc(/C(C)=N/Nc2nc(N3CCOCC3)nc(N3CCOCC3)n2)cc1	MARV entry inh inconclusive
CCCOc1ccccc1C(=O)N(Cc1cccc(Br)c1)C1CCS(=O)(=O)C1 (stereo not given)	FMDV inh 0.708µM, LASV entry inh inconclusive, MARV entry inh inconclusive
CCCn1c(C)nc2c(c1=O)c1nc3ccccc3nc1n2CCC1=CCCCC1	FMDV inh inconclusive, LASV entry inh inconclusive, MARV entry inh 23µM (no result: Vaccinia mCherry, VACV Venus inh)
COc1cc(C(=O)NCc2ccc(-c3nc4ccccc4s3)cc2)cc(OC)c1OC	none
O=S(c1ccc2ccccc2c1)c1cnns1 (stereo not given)	VACV Venus inh 10µM, FMDV inh inconclusive, LASV entry inh inconclusive, HCMV antiviral -68, MARV entry inh inconclusive (no result: Vaccinia mCherry)
CCn1c2c(c(=N)c3c1CCC3)CCC2	HCMV antiviral -84, MARV entry inh inconclusive
FC(F)Oc1ccc(NC(=S)NCc2ccccc2)cc1	VACV Venus inh inconclusive, MARV entry inh inconclusive
C=C1Nc2ccccc2C(=O)N1c1ccc(C(=O)N2CCN(C(=O)c3ccco3)CC2)cc1	none (no result: FMDV inh, LASV entry inh, HCMV antiviral, MARV entry inh)
Cc1ccc(-n2ncc3c(SCc4cccnc4)ncnc32)c(C)c1	LASV entry inh 2.8µM, HCMV antiviral -84, MARV entry inh inconclusive
CO[C@H]1[C@H](NC(=O)c2ccsc2)c2ccccc2C12CCN(Cc1cccn1-c1ccccn1)CC2	none (no result: LASV entry inh, HCMV antiviral, MARV entry inh)
O=C1NC(=O)N(Cc2ccco2)C(=O)/C1=C/C=C/c1ccco1	FMDV inh inconclusive, LASV entry inh inconclusive, HCMV antiviral inconclusive, MARV entry inh inconclusive
CSc1nc2nccc(-c3ccc(Cl)cc3)n2n1	none (no result: Vaccinia mCherry)
Cc1cc(C)n2nc(SCC(=O)N3CC(C)CC(C)C3)nc2n1 (stereo not given)	HCMV antiviral -65
Cc1cccc(-n2ncc3c2CCCC3NC(=O)C2=CC(=O)CC(C)(C)O2)c1C (stereo not given)	FMDV inh inconclusive, HCMV antiviral -68, MARV entry inh inconclusive
Cc1ccc(NC(=O)c2ccc3c(=O)n4c(nc3c2)CCCCC4)nc1	none
CCN(CC)CCCN(C(=O)c1cccs1)c1nc(-c2ccc(OC)cc2)cs1	LASV entry inh inconclusive, MARV entry inh inconclusive (no result: Vaccinia mCherry, VACV Venus inh, HCMV antiviral)
O=C(NCc1ccco1)c1ccc(N2CCCCC2)c([N+](=O)[O-])c1	LASV entry inh 20.6µM
Cc1cccc(C2c3[nH]c4ccccc4c3CCN2C(=O)c2noc3c2CCCC3)n1 (stereo not given)	none (no result: Vaccinia mCherry, VACV Venus inh, LASV entry inh, MARV entry inh)
Nc1nc(Nc2ccccc2)nc(NCc2ccccc2)c1[N+](=O)[O-]	Vaccinia mCherry inconclusive, VACV Venus inh inconclusive, FMDV inh inconclusive, LASV entry inh inconclusive, HCMV antiviral -75, MARV entry inh inconclusive
O=C(COC(=O)c1cc2ccccc2cc1O)Nc1cccnc1Cl	none
FC(F)(F)c1cccc(N2CCN(C(=S)NCC3CCCO3)CC2)c1 (stereo not given)	FMDV inh inconclusive, LASV entry inh inconclusive, HCMV antiviral -65.0, MARV entry inh inconclusive
Cc1cc(C)c2nc(C)cc(Nc3ccc(C(=O)N(C)C)cc3)c2c1	none (no result: Vaccinia mCherry, VACV Venus inh, LASV entry inh, HCMV antiviral, MARV entry inh)
O=C(CC1N=C2c3ccccc3N=C(SCC(=O)Nc3ccc(F)cc3)N2C1=O)NCc1cccs1 (stereo not given)	none (no result: MARV entry inh)
CC(C(=O)Nc1nc(-c2ccc(F)cc2)cs1)N1C(=O)C2CC=CCC2C1=O (stereo not given)	FMDV inh 28µM
O=C(CSc1nc(-c2cccs2)nc2cc(=O)[nH]n12)Nc1cccc(C(F)(F)F)c1	none (no result: MARV entry inh)
